# Hit rate of the full screen: of about 290,000 compounds, about 11,000 (3.8%) were called active. The list comes from a sample in which actives are over-represented; it also holds similar structures and randomly drawn compounds. Values without a mark were called inactive.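 How the source made its calls: active means mean replicate inhibition above about 79%, with every replicate also reaching it (limit read from the data); inconclusive means only one of the two criteria met; inactive means mean below limit and not every replicate reaching it.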
# Target: FAD-linked sulfhydryl oxidase ALR (Homo sapiens) (UniProt P55789)
# Sequence (P55789 whole entry, looked up): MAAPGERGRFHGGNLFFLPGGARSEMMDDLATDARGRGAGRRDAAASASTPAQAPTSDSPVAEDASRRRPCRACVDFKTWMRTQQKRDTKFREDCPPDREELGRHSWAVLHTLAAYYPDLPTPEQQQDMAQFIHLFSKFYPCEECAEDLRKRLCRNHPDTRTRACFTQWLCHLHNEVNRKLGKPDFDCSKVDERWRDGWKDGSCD
# Assay: inhibitors of human ALR sulfhydryl oxidase, primary screen, biochemical, H2O2 detection, HRP-luminol luminescence, single point (AID 485317)
# Conditions: purified ALR, DTT oxidation, active compounds read high, concentration not given here
row,Compound,inhibition
1,O=S(=O)(Nc1ccc2nc(-c3ccco3)[nH]c2c1)c1ccccc1,88.8% (active)
2,CCCCC(CC)CNC(=O)CCCCn1c(=O)[nH]c2ccsc2c1=O (configuration not stated),-6.66%
3,Cc1[nH]n(C(N)=S)c(=O)c1N=Nc1ccc(Cl)cc1Cl,96.2% (active)
4,O=C(Nc1cc(S(=O)(=O)N2CCOCC2)ccc1N1CCOCC1)c1c(F)cccc1Cl,0.0766%
5,CN(Cc1cccs1)C(=O)CN1C(=O)c2ccccc2S1(=O)=O,1.6%
6,Oc1[nH]c2ccc(Br)cc2c1N=Nc1nn[nH]n1,89.8% (active)
7,Cc1ccc(S(=O)(=O)N2CCN(C(=O)Cc3sc(C)nc3-c3ccc(F)cc3)CC2)c(C)c1,-12.2%
8,Cn1cccc1C(=O)OCC(=O)NCCc1ccccc1,5.56%
9,Cc1cc(NC(=O)CCS(=O)(=O)c2ccc(F)cc2)no1,-5.46%
10,CN(C(=O)Cn1nnc(-c2ccc(F)cc2)n1)C1CCS(=O)(=O)C1 (configuration not stated),-4.28%
11,Cc1nn(CC(=O)Nc2nc3ccccc3s2)c(C)c1[N+](=O)[O-],-2.85%
12,CCCC[C@@H]1CN=C(N)N1CCCC,4.8%
13,COc1ccccc1C(=O)NCCC(=O)NC(C)CCc1ccccc1 (configuration not stated),-10.1%
14,O=C1C=C(c2cccc(Cl)c2)C[C@@H](c2ccc(F)cc2)C1,-8.67%
15,COc1ccc2[nH]c(=S)cc(C)c2c1,-27.6%
16,CC(C)n1ncc2c(C(=O)Nc3ccc(CC#N)cc3)cc(C3CC3)nc21,-14.1%
17,Fc1ccc(-c2ccc(-c3nn4c(-c5ccco5)nnc4s3)o2)cc1,98.5% (active)
18,COc1cc(/C=C/C(=O)OCC(=O)NC2CC2)cc(OC)c1OC,-0.461%
19,Cc1ccc(NC(=O)C2CC(=O)N(c3ccc4c(c3)OCCO4)C2)cc1S(=O)(=O)N1CCCCCC1 (configuration not stated),-0.304%
20,CCC1(c2ccccc2)NC(=O)N(CC(=O)c2ccc3c(c2)OCO3)C1=O (configuration not stated),0.023%
21,Cc1ccc(S(=O)(=O)N/N=C\c2cc3c(cc2[N+](=O)[O-])OCO3)cc1,-3.17%
22,COCCn1c(SCC(=O)N2CCCCCC2)nc2c(c1=O)SCC2,-0.691%
23,COc1ccc(-c2cc(C(=O)N/N=C/c3cccnc3)c3ccccc3n2)c(OC)c1,0.831%

row,Compound,inhibition
1,COc1ccc(Nc2ccc([N+](=O)[O-])cn2)cn1,-22.9%
2,O=C(O)/C=C/C(=O)Nc1ccc(F)cc1F,5.9%
3,O=C(c1ccco1)N1CCN=C1SCc1cccc(Cl)c1,96.8% (active)
4,O=Cc1cn(Cc2ccccc2)nc1-c1cccnc1,-2.35%
5,COC(=O)CSc1nc(C)c2ccc(OC)cc2n1,-12.7%
6,Cc1ccc(CNC(=O)c2c(-c3ccccc3)noc2C)cc1,-6.06%
7,Oc1ccc(/C=N/N(Cc2ccccc2)c2ccccc2)cc1,99.2% (active)
8,Nc1cccnc1Sc1ccccc1,-14.3%
9,COc1ccccc1CSc1ncc(-c2ccc([N+](=O)[O-])cc2)[nH]1,-12.3%
10,CC1CC(=O)Nc2ccccc2N1S(=O)(=O)c1cccs1 (configuration not stated),-4.3%
11,CN1C(=O)[C@H]2[C@@H](/C=C/c3ccccc3)N3C(=O)CN(Cc4ccc(-c5ccccc5)cc4)C(=O)[C@@]3(C)[C@H]2C1=O,3.57%
12,COc1ccccc1N1CCN(C(=O)c2cc3c(-c4ccc(Cl)cc4)nn(C)c3s2)CC1,-109%
13,O=C(O)CCC(=O)Nc1ccc(N2CCOCC2)cc1,-4.54%
14,COc1cc(OC)cc(C(=O)NC(C(=O)N2CCC2)C(C)C)c1 (configuration not stated),3.67%
15,CCCC(=O)N1CCc2[nH]c3ccccc3c2C1,-30.4%
16,COc1cc(C=O)c(Br)cc1OCC(=O)NCc1ccccc1,-3.31%
17,COc1ccc(N2CCN(C(=O)c3cccs3)CC2)cc1,93.9% (active)
18,Clc1ccc(-c2csc(-c3ccncc3)n2)cc1,-4.48%
19,COc1ccc(N2CCN(C(=O)COC(=O)c3cccc(S(=O)(=O)Nc4ccccc4OC)c3)CC2)cc1,1.72%
20,CC(OC(=O)c1ccc([N+](=O)[O-])cc1)C(=O)NCC1CCCCC1 (configuration not stated),-1.04%
21,COCCn1c(C)cc(C(=O)CSc2nnc(C3CC3)n2C2CC2)c1C,13.1%
22,CCN(CC(=O)NCc1cccs1)C(=O)c1ccc(OC)c(S(=O)(=O)N2CCOCC2)c1,-4.54%
23,COc1ccc(C(=O)OC(C)C(=O)NC2CCCC2)cc1S(=O)(=O)N1CCOCC1 (configuration not stated),0.414%

row,Compound,inhibition
1,Cc1nn(C)c(C)c1NS(=O)(=O)c1ccc(OC(F)(F)F)cc1,-3.04%
2,COc1cc(-c2nn3c(-c4cccc(C)c4)nnc3s2)cc(OC)c1OC,1.6%
3,Cc1c(C(=O)Nc2ccccn2)oc2ccc(Br)cc12,1.89%
4,Cc1cccc(Nc2ccccc2C(=O)NCc2ccco2)c1C,98.6% (active)
5,COc1ccc(C2=NN(C(=O)CSc3nnnn3C)C(c3ccco3)C2)cc1 (configuration not stated),3.36%
6,CCOc1ccccc1NC(=O)CCc1ccc(C)o1,99.7% (active)
7,O=C(COC(=O)COc1cc(Cl)c(Cl)cc1Cl)NC1CC1,-25.6%
8,COc1ccc2c(c1)C(=O)Nc1cc(Cl)ccc1N2,87.7% (active)
9,O=C(COc1cccnc1[N+](=O)[O-])Nc1ccc(Cl)cc1F,-1.28%
10,O=c1[nH]c(SCc2ccccc2)nnc1-c1ccccc1,-6.49%
11,COc1cc(OC)cc(-c2c(-c3cccs3)c3cc(-c4ccc(OC)nc4)ccc3n2C)c1,-18.1%
12,O=C(Nc1ccccc1N1CCCCC1)c1ccc2nccnc2c1,-6.64%
13,CC(=O)c1ccc(N2CCN(C(=O)CCc3ccccc3)CC2)cc1,16.1%
14,CCN(CC)CCCNC(=O)c1ccc2c(=O)n(Cc3ccc4c(c3)OCO4)c(=S)[nH]c2c1,95% (active)
15,COc1ccc(-c2ccc(CCC(=O)O)n2NC(=O)c2ccc(C(C)(C)C)cc2)cc1,98.4% (active)
16,CC(C)CN(C(=O)CSc1nncn1C)C1CCS(=O)(=O)C1 (configuration not stated),0.148%
17,CC1CC(=S)Nc2ccccc2N1Cc1ccccc1 (configuration not stated),99% (active)
18,COc1ccc(C)cc1NC(=O)CCCN1C(=O)NC(C)(C)C1=O,0.111%
19,O=C(O)c1cccc(S(=O)(=O)N2CC=C(c3ccccc3)CC2)c1,3.35%
20,COc1ccc(OC)c(/C=C/C(=O)c2ccc3c(c2)OCO3)c1,3.84%
21,NC(=O)c1ccsc1NC(=O)COC(=O)Cc1n[nH]c(=O)c2ccccc12,-7.95%
22,CCn1c(SCC(=O)Nc2ccc(S(=O)(=O)Nc3onc(C)c3C)cc2)nnc1-c1ccccc1,53.3%
23,CC1=NN(C(=O)c2ccccc2Br)C(O)(c2cccnc2)C1 (configuration not stated),-2.8%

row,Compound,inhibition
1,CCc1ccc(S(=O)(=O)NCC(O)COc2ccc(OC)cc2)cc1 (configuration not stated),-11.7%
2,CCCN(CC(=O)Nc1ccccc1C)C(=O)c1ccc2[nH]c3c(c2c1)CC(C)CC3 (configuration not stated),-1.42%
3,COc1ccc(C(=NN)c2ccc(OC)cc2)cc1,0.931%
4,COc1cccc(NC(=S)NCc2ccccn2)c1,-3.74%
5,CCCC(CNC(=O)COC(=O)C1=NNC(=O)CC1)c1ccc(Cl)cc1Cl (configuration not stated),0.0724%
6,COc1ccc(N=Cc2c(O)[nH]c3ccccc23)cc1OC,99.3% (active)
7,O=C(COC(=O)c1ccccn1)NNC(=O)c1ccc(Br)cc1,-1.13%
8,CC(C)NC(=O)NC(=O)COC(=O)c1ccc(NC(=O)CC#N)cc1,98.6% (active)
9,C=CCNC(=O)C1CC2c3ccccc3C1c1ccccc12 (configuration not stated),-7.82%
10,O=C(CCCOc1ccccc1)NNC(=O)c1ccc(Cl)cc1,3.44%
11,COC(=O)Cc1ccc(OC(=O)C2CCN(S(=O)(=O)c3ccc(OC)c(OC)c3)CC2)cc1,-4.72%
12,Cc1ccc(S(=O)(=O)NCC(=O)N2CCN(c3ccccn3)CC2)cc1,3.32%
13,CCn1c(-c2ccoc2C)n[nH]c1=S,6.36%
14,COc1ccc(OCCNC(=O)c2cc(C3CC3)nc3c2cnn3C(C)C)cc1,-7.42%
15,S=C(NN=C1CCN(Cc2ccccc2)CC1)NC1CCCCC1,94.2% (active)
16,COc1cccc(NC(=O)CCc2nnc3ccc(N4CCC(C)CC4)nn23)c1,-1.49%
17,COc1ccc(N=Nc2ccc(O)c(P(=O)(c3ccccc3)c3ccccc3)c2)cc1,-4.29%
18,Cc1ccc(C(=O)N/C(=C/c2cccs2)C(=O)N2CCCCC2)cc1,88.2% (active)
19,Oc1cc2c(cc1O)CN(C(=S)NCCc1ccc(Cl)cc1)CCC2,97.9% (active)
20,O=C(OCc1nc2ccccc2[nH]1)C1CCCCC1,0.03%
21,CN(C)/C=C1/C(=O)Nc2ccccc21,98.8% (active)
22,COCCNc1nnc(SCC(=O)NNC(=O)c2ccco2)s1,-2.35%
23,C=CCOc1cccc(C2C(C(=O)c3ccc(C)o3)=C(O)C(=O)N2c2nnc(C)s2)c1 (configuration not stated),92.9% (active)

# Reference: PubChem BioAssay AID485317 (Broad Institute, 2010)
